Measurements published in PubChem BioAssay AID1851 (National Center for Advancing Translational Sciences (NCATS), 2009).
Values joined by “and” are separate entries in the source; they are usually repeats but may differ in a detail not shown here. Identical values can stand only once. Screen size: about 16,000 compounds; about 2,600 (16%) were called active. Roughly 20% stayed inconclusive and do not appear here. The call rests on the fitted dose curve; in most records, active means well fitted curve in the direction sought with a large enough effect; inconclusive means small, poorly fitted or top-dose-only effect, or effect the other way; inactive means no such curve, though single readings can be large or run the other way. Many of the other results were omitted from the sample, so actives are more common in it than they were.

Each compound was assayed against Cytochrome P450 2D6 (Homo sapiens) (UniProt P10635) (assay: Cytochrome panel assay with activity outcomes). Settings: recombinant CYP, pro-luciferin dealkylation, luminescence, p450-cyp2d6; series mostly up to 57.1 µM; activity, negative = inhibition: at the top concentration.
On the % scale 0 is the no-effect control and ±100 the full control effect.

Sequence of Cytochrome P450 2D6 (Homo sapiens) (P10635 whole entry, looked up): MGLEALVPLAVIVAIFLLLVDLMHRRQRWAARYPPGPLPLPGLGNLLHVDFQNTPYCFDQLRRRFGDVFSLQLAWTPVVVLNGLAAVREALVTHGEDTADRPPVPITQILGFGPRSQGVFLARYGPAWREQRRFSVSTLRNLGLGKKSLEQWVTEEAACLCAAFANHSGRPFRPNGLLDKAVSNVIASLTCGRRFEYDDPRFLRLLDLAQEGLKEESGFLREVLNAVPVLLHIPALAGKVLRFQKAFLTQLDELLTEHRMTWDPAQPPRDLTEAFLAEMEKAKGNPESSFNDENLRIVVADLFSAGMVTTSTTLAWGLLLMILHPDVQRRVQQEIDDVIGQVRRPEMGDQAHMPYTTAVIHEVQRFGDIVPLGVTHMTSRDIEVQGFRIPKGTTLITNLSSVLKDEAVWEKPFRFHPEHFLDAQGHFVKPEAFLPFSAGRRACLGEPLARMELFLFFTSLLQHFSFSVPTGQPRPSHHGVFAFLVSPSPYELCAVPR

Structure (SMILES)	activity, negative = inhibition	AC50
O=C(c1cc(=O)[nH]c2ccc(Br)cc12)N1CCC2(CC1)OCCO2	1.7% (inactive)	–
Cc1c(C(=O)c2ccc3ccccc3c2)c2cccc3c2n1[C@H](CN1CCOCC1)CO3	-4.76% (inactive)	–
COc1ccc(C(=O)NC2CC3CCCC(C2)N3CC(C)C)cc1OC (configuration not stated)	–	4.47 µM (active)
O=C(Nc1ccccc1)N1CC2(CCN(C(=O)Oc3ccccc3)CC2)C1	-0.812% (inactive)	–
CC(C)n1cnc2c(C(=O)N[C@H]3CN4CCC3CC4)cc(Cl)cc21	3.65% (inactive)	–
CC(=O)[C@@H]1CC[C@@H]2[C@@H]3CC=C4C[C@H](OS(=O)(=O)O)CC[C@@]4(C)[C@H]3CC[C@]21C	-8.1% (inactive)	–
C[C@@H]1OC=C2[C@@H](O)[C@H]3O[C@H]3C(=O)[C@@]23[C@H]1[C@H]1C2=C([C@@H](O)[C@H]4O[C@@H]4C2=O)[C@@H]3O[C@@H]1C	1.81% [at 11.4 µM] (inactive)	–
Nc1ccc(S(=O)(=O)c2ccc(NCN3C(=O)NC(=O)C(=O)C3=O)cc2)cc1	4.3% [at 11.4 µM] (inactive)	–
C[C@@]12CC[C@H]3[C@@H](CC=C4C[C@H](OS(=O)(=O)O)CC[C@]43C)[C@H]1CCC2=O	9.55% (inactive)	–
C[N+](C)(C)CCCCCCCCCC[N+](C)(C)C	2.5% (inactive)	–
CC[C@@H](CO)Nc1nc(NCc2ccccc2)c2ncn(C(C)C)c2n1	–	31.6 µM (active)
CC(=O)c1ccc2c(c1)N(CCCN(C)C)c1ccccc1S2	–	2.51 µM (active)
Oc1ccc2c3c1O[C@H]1c4[nH]c5ccccc5c4C[C@]4(O)[C@H](C2)N(CC2CC2)CC[C@@]314	–	2.51 µM (active) and 631 nM (active)
Cc1ccc(N(C)C(=O)Oc2cccc3ccc(C)nc23)cc1	–	inactive
C=C(C)CN1CC[C@@]23c4c5ccc(O)c4O[C@H]2c2[nH]c4ccccc4c2C[C@]3(O)[C@@H]1C5	1.9% (inactive)	–
CN1[C@@H]2CC[C@H]1CC(NC(=O)c1nn(C)c3ccccc13)C2 (some centres not stated)	-2.33% (inactive)	–
S=C(Nc1ccc(Cl)cc1)NC1CC2CCCC(C1)N2C1CCCC1 (configuration not stated)	–	0.501 µM (active)
Cc1cc(NC(=O)CCC(=O)N2CCC3(CC2)OCCO3)no1	4.64% (inactive)	–
COCCCn1c(N)c(C(=O)Nc2sc3c(c2C(=O)OC)CCCC3)c2nc3ccccc3nc21	6.62% (inactive)	–
C[C@@H]1O[C@H](OC2[C@@H](O)[C@H](O)C(O)[C@H](O)[C@H]2O)[C@@H](N)C[C@@H]1N=C(N)C(=O)O (some centres not stated)	3.95% [at 11.4 µM] (inactive)	–
Nc1nc(N)c2nc(CNc3ccc(C(=O)N[C@H](CCC(=O)O)C(=O)O)cc3)cnc2n1	-1.59% (inactive)	–

Structure (SMILES)	activity, negative = inhibition	AC50
C#CCN(C)[C@H](C)Cc1ccccc1	1.61% (inactive)	–
COc1ccc(NC(=O)N2CC[C@@]3(CCCN(C(=O)Oc4ccccc4)C3)C2)cc1	–	6.31 µM (active)
CC(=O)O[C@H]1CC[C@@]2(C)[C@@H](CC[C@H]3[C@H]2CC(=O)[C@@]2(C)[C@@H]3C[C@H]3CC(C)=CC(=O)[C@H]32)C1	2.72% [at 11.4 µM] (inactive)	–
O=S1(=O)N(CCN2CC=C(c3c[nH]c4cc(F)ccc34)CC2)c2cccc3c2N1CCC3	–	0.2 µM (active)
COc1ccc2[nH]c3c(c2c1)CCN=C3C	–	0.631 µM (active)
CN(C(=O)Cc1ccc(Cl)c(Cl)c1)[C@@H](CN1CCCC1)c1cccc(OCC(=O)O)c1	0.96% (inactive)	–
CC(C)CNC(=S)NC1CC2CCCC(C1)N2Cc1ccco1 (configuration not stated)	–	2 µM (active)
CN=C(NC#N)NCCSCc1nc[nH]c1C	8.36% (inactive)	–
COc1ccccc1CC1C(=O)C2CCN1CC2 (configuration not stated)	–	11.2 µM (active)
COc1ccc(C2SCC(=O)Nc3c2c(C)nn3-c2ccccc2)cc1OC (configuration not stated)	1.57% (inactive)	–
C[Se]C[C@@H](N)C(=O)O	15.1% (inactive)	–
N[C@@H](CCCCP(=O)(O)O)C(=O)O	4.27% (inactive)	–
COC(=O)N1CCC2(CCCN(C)C2)CC1	-15% (inactive)	–
COc1ccc(C[C@@H](N)c2ccc(OC)cc2)cc1	–	0.631 µM (active)
Cc1cc2c(C(F)(F)F)cc(=O)oc2c2c1NCCC2	-6.37% (inactive)	–
O=C(O)CC[N+](=O)[O-]	7.9% (inactive)	–
O=C(C[n+]1ccc2ccccc2c1)c1ccc2ccc3ccccc3c2c1	–	0.794 µM (active)
CC[C@@H](CO)NC(=O)[C@H]1C=C2c3cccc4c3c(cn4C)C[C@H]2N(C)C1	–	12.6 µM (active)
NCCc1ccc(S(=O)(=O)O)cc1[N+](=O)[O-]	-0.422% [at 11.4 µM] (inactive)	–
Cc1cc(C)c(-n2c(O)c(C=NCCN3CCOCC3)c(=O)[nH]c2=O)c(C)c1	4.79% (inactive)	–
O=C(O)C[O][Sb][O]CC(=O)O	2.9% [at 11.4 µM] (inactive)	–
